From PubChem BioAssay (NCATS) come the findings set out here.

Several values for one entry are separate records, joined by “and”; a condition that tells them apart may be missing. Equal values may be shown once. Inconclusive results are not listed. Unmarked numbers belong to inactive results. Activity calls are given as the source filed them. Calls follow the shape of the dose curve; as a rule, active = well fitted inhibition curve with a large enough effect; inconclusive = small, poorly fitted or top-dose-only effect; inactive = flat fitted curve, though single readings scatter.
Potency is read from the fitted curve at half-maximal effect.

Sequence of Ubiquitin carboxyl-terminal hydrolase 2 (Homo sapiens) (O75604 whole entry, looked up): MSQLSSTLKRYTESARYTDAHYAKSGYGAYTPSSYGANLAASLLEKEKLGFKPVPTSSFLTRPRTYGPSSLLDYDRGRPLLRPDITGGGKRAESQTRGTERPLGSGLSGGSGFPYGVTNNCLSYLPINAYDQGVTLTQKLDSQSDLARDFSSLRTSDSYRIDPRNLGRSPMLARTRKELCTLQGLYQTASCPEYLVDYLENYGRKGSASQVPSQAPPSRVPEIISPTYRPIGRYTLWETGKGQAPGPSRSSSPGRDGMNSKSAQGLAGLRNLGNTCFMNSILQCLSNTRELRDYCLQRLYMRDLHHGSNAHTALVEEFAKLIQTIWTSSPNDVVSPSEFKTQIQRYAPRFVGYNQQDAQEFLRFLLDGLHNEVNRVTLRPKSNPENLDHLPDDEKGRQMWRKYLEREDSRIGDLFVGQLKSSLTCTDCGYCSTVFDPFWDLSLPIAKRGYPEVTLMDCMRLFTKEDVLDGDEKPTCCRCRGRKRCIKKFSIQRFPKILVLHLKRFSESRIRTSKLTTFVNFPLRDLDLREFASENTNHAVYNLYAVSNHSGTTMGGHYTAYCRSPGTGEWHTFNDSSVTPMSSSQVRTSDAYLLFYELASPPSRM

The assay concerns the target Ubiquitin carboxyl-terminal hydrolase 2 (Homo sapiens) (UniProt O75604). Put plainly: qHTS for Inhibitors of Ubiquitin-specific Protease USP2a Using CHOP2 as the Reporter: K484 Substrate (AID 652173). Also: nearly all actives have a fitted effect of over 70% in size. The conditions noted are these: USP2 cleavage of DiUb K48 IQF substrate, fluorescence; series mostly up to 57.5 µM; activity change, negative = inhibition: at the top concentration. From the text:
Homeostasis of cellular proteins is maintained through a combination of synthesis and degradation. The pathway that accounts for the majority of protein degradation is the ubiquitin-proteasomal pathway. Ubiquitin (Ub) is highly conserved in all cells and the generation of a multi-Ub chain typically targets proteins for degradation by the proteasome. However, ubiquitination is highly reversible and dynamic. Deubiquitination, the reverse process, is catalyzed through the action of enzymes referred to as isopeptidases or deubiquitinating enzymes (DUBs). This group of enzymes is collectively responsible for maintaining adequate pools of free ubiquitin and regulating the ubiquitination status of cellular proteins. The class of DUBs referred to as the ubiquitin-specific proteases (USP) family functions endoproteolytically to cleave Ub chains from a wide range of protein substrates. USP2a deubiquitinates fatty acid synthase (FASN) which has recently been identified as an emerging oncology target. To identify inhibitors of USP2a a cell-free qHTS assay was employed. Confirmed qHTS active compounds were tested in orthogonal USP2 assays utilizing a di-ubiquitin substrate labeled with a quencher on one ubiquitin and a fluorescent compound on the other, i.e. the substrate has internally quenched fluorescence or IQF (Lifesensors). In the presence of active USP2, the diubiquitin (DiUb) is cleaved and the fluorescence at 598 nm increases. This assay is run in kinetic mode. Upon inhibition of USP2, the fluorescence signal from cleaved substrate increases less over time than in the absence of an inhibitor. This assay was also used during SAR. The buffer consisted of 20 mM Tris pH 8, 2 mM beta-mercaptoethanol and 0.05% Chaps, and the assay was run in black solid-bottom Greiner plates. NIH Molecular Libraries Probe Centers Network [MLPCN] NIH Chemical Genomics Center [NCGC] MLSCN Grant: MH079852 PI Name: Benjamin Nicholson, Progenra Inc, Malvern, PA
3 uL of 5 nM USP2 (or no enzyme) was dispensed in assay buffer was dispensed into a 1536-well plate and then compounds were added through pinning. 1 uL of 100 nM DiUb K48-4IQF subtsrate was added before fluoresence on the ViewLux in kinetic moder (Ex 525/Em 598).
(In general: qHTS replaces the single test concentration by a dilution series.)
As to `Cc1ccc(S(=O)(=O)Nc2cc(Cl)cc(C(=O)Nc3nc(-c4ccccc4)cs3)c2)cc1`, the Potency was 3.06 µM (active).

As to `O=c1[nH]c(CCl)nc2sc3c(c12)CCCC3`, the “activity change, negative = inhibition” value was -16.8%. On to `CC(=O)NS(=O)(=O)c1ccc(NC(=O)c2cc(-c3ccc(C)c(C)c3)nc3ccccc23)cc1`, for which the Potency was 12.2 µM (active). Consider `Cc1ccc(-c2cc(C(=O)N3CC[S+](=O)([O-])CC3)c3ccccc3n2)cc1C`, for which the “activity change, negative = inhibition” value was -24.7%. `Cc1ccc(S(=O)(=O)Nc2ccc(C(=O)Nc3ncc(-c4ccccc4)s3)cc2)cc1`: the Potency is 2.43 µM (active). On the same count and under the same terms, next, `COc1ccc(OC)c(C(=O)Nc2nc(-c3ccccc3)cs2)c1`: 7.69 µM (active); `Cc1ccc(NS(=O)(=O)c2ccc(C(=O)Nc3nc(-c4ccccc4)cs3)cc2)cc1`: 3.43 µM (active). The same measure, in the same setting: then `Cc1noc(C)c1S(=O)(=O)Nc1cnccc1C(=O)Nc1nc(-c2ccccc2)cs1`, with 6.85 µM (active); and `Cc1ccc(C(=O)Nc2ccccc2C(=O)Nc2nc(-c3ccccc3)cs2)cc1`, with 5.44 µM (active). Regarding `Cc1ccc(-c2cc(C(=O)Nc3ccc(-c4nn[nH]n4)cc3)c3ccccc3n2)cc1C`, the Potency is 4.85 µM (active).

As for `Cc1ccc(S(=O)(=O)Nc2ccccc2C(=O)Nc2nc(-c3ccc(Cl)cc3)cs2)cc1`, the Potency was 1.93 µM (active).

Regarding `Cc1ccc(-c2cc(C(=O)Nc3ccc(S(=O)(=O)NCc4nccs4)cc3)c3ccccc3n2)cc1C`, the Potency was 3.43 µM (active). For the compound `O=C(Nc1ccc([S+](=O)([O-])Nc2nccs2)cc1)c1ccn[nH]1`, the “activity change, negative = inhibition” value was -25.9%.

For `Cc1ccc(S(=O)(=O)Nc2cccc(C(=O)Nc3nc(-c4ccc(Cl)cc4)cs3)c2)cc1`, the Potency was 2.43 µM (active). Regarding `Cc1ccc(S(=O)(=O)Nc2ccccc2C(=O)Nc2nccs2)cc1`, the Potency was 24.3 µM (active). Same read-out and setting: next, `Cc1ccc(S(=O)(=O)Nc2cnccc2C(=O)Nc2nc(-c3ccc(Cl)c(Cl)c3)cs2)cc1`: 3.06 µM (active); `COc1cc(C(=O)Nc2nc(-c3ccccc3)cs2)ccc1NS(=O)(=O)c1ccc(C)cc1`: 2.73 µM (active). Take `Cc1ccc([S+](=O)([O-])n2cc(Cc3ccc(-c4ccccc4)cc3)c3ccccc32)cc1`: the “activity change, negative = inhibition” value is -29.8%. Consider `Cc1ccc(S(=O)(=O)Nc2ccccc2C(=O)Nc2ccc(-c3ccccc3)cn2)cc1`, for which the Potency is 2.17 µM (active).

Turning to `Cc1ccc(S(=O)(=O)Nc2cc(F)c(F)cc2C(=O)Nc2nc(-c3ccccc3)cs2)cc1`, the Potency was 0.863 µM (active). Still for that read-out and setting: next, `O=C(Nc1ccc(S(=O)(=O)Nc2nc(-c3ccccc3)cs2)cc1)c1ccc2ccccc2c1`: 2.43 µM (active).

Regarding `Cc1ccc(C(=O)[C@H]2CC[C@@H](C(=O)Nc3ccc(S(=O)(=O)Nc4nccs4)cc3)C2)cc1C`, the Potency is 3.85 µM (active). For `CC1CCC(C(=O)Nc2ccc([S+](=O)([O-])Nc3nccs3)cc2)CC1` (stereo not given), the “activity change, negative = inhibition” value is -25.9%.

Take `Cc1ccc(-c2cc(C(=O)NCc3ccc(S(C)(=O)=O)cc3)c3ccccc3n2)cc1C`: the Potency is 10.9 µM (active). Consider `O=[S+]([O-])(NCc1nccs1)c1ccc(Nc2nc(-c3ccccc3)cs2)cc1`, for which the “activity change, negative = inhibition” value was -9.15%.

Consider `O=C(Nc1ccc([S+](=O)([O-])Nc2nccs2)cc1)C1CCNCC1`, for which the “activity change, negative = inhibition” value was -14.1%.

Regarding `Cc1ccc(S(=O)(=O)Nc2ccccc2C(=O)Nc2nc(-c3ccccc3)c(Br)s2)cc1`, the Potency is 1.22 µM (active). On the same count and under the same terms, then `Cc1ccc(-c2cc(C(=O)Nc3ccc(C(=O)O)cc3)c3ccccc3n2)cc1C`, with 21.7 µM (active). Still for that read-out and setting: next, `Cc1ccc(NS(=O)(=O)c2cccc(C(=O)Nc3nc(-c4ccccc4)cs3)c2)cc1`: 3.06 µM (active); `Cc1ccc(S(=O)(=O)Nc2ccc(C)cc2C(=O)Nc2nc(-c3ccccc3)cs2)cc1`: 1.93 µM (active). The same measure, in the same setting: next, `O=C(Nc1nc(-c2ccccc2)cs1)c1ccncc1NS(=O)(=O)c1ccc(N2CCCC2=O)cc1`: 15.3 µM (active); `Cc1ccc(S(=O)(=O)n2cc(C(=O)Nc3nc(-c4ccccc4)cs3)c3ccccc32)cc1`: 6.11 µM (active). Turning to `CC(=O)Nc1ccc(S(=O)(=O)Nc2nccs2)cc1`, the Potency entry is “inactive”. On the same count and under the same terms, next, `Cc1ccc(S(=O)(=O)Nc2cnccc2C(=O)Nc2nc(C3CCC3)cs2)cc1`: 17.2 µM (active); `Cc1ccc(S(=O)(=O)Nc2ccccc2C(=O)Nc2nc(-c3ccccc3)cs2)cc1`: 1.72 µM (active) and 1.93 µM (active). Same read-out and setting: then `Cc1ccc(S(=O)(=O)Nc2cnccc2C(=O)Nc2nc(-c3ccncc3)cs2)cc1`, with 15.3 µM (active). With `Cc1ccc(-c2csc(NC(=O)c3ccccc3NS(=O)(=O)c3ccc(C)cc3)n2)cc1`, the Potency was 1.93 µM (active).

Consider `O=C(Nc1ccc(S(=O)(=O)Nc2nccs2)cc1)c1cccnc1`, for which the “activity change, negative = inhibition” value is -21%. On the same count and under the same terms, then `O=C(CCc1ccccc1)Nc1ccc(S(=O)(=O)Nc2nccs2)cc1`, with -18%. Same read-out and setting: then `O=c1[nH]c(CN2CCOCC2)nc2sc3c(c12)CCCC3`, with -5.01%.
